“And” between values parts separate entries of the source, which are not always exact repeats. Equal entries are not always repeated. Unmarked numbers belong to inactive results. Where a call stands in place of a potency, no number is given. More than one record can exist for a structure, and the calls need not agree. The source made the active and inactive calls. Unless noted, calls come from the whole dose curve; as a rule, active = well fitted curve in the direction sought with a large enough effect in the repeat runs; inconclusive = weak or mixed curves; inactive = flat fitted curve, though single readings scatter.
Assays:
[1] = qHTS assay to test for compound auto fluorescence at 535 nm (green) in HEK293 cells (AID 720680)
[2] = qHTS assay to test for compound auto fluorescence at 460 nm (blue) in HEK293 cell free culture (AID 720681)
Method in brief: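 Test compounds were pinned into cell-free culture medium (DMEM with 10% FBS) and fluorescence was read directly at Ex/Em 405/460 nm. Signals were expressed as fluorescence equivalents of triamterene, with DMSO vehicle as control.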

[3] = qHTS assay to test for compound auto fluorescence at 535 nm (green) in HEK293 cell free culture (AID 720682)
Method in brief: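 Read-out: 485/535 nm fluorescence intensity, calibrated against fluorescein. Medium only (DMEM + 10% FBS, no cells); test compound or DMSO vehicle added by pintool before plate reading.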

[4] = qHTS assay to test for compound auto fluorescence at 590 nm (red) in HEK293 cell free culture (AID 720683)
Method in brief: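 Tox21 10K library compounds were pinned into cell-free DMEM with 10% FBS and fluorescence was read at excitation 540 nm. Activity is expressed as Rose Bengal sodium equivalency.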

[5] = qHTS assay to test for compound auto fluorescence at 590 nm (red) in HepG2 cell free culture (AID 720684)
Method in brief: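 Measured in medium alone (MEM containing 10% FBS) following pintool addition of compound; emission at 590 nm with 540 nm excitation, referenced to Rose Bengal sodium.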

[6] = qHTS assay to test for compound auto fluorescence at 460 nm (blue) in HepG2 cell free culture (AID 720685)
Method in brief: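 Compound (23 nL) or DMSO pinned into cell-free MEM with 10% FBS; blue fluorescence read at 405/460 nm excitation/emission, expressed as auto-fluorescence equivalency to triamterene.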

[7] = qHTS assay to test for compound auto fluorescence at 535 nm (green) in HepG2 cell free culture (AID 720686)
[8] = qHTS assay to test for compound auto fluorescence at 460 nm (blue) in HepG2 cells (AID 720687)
Method in brief: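 Cells (2,000/well in MEM with 10% FBS) attached overnight at 37 C, then were exposed to compound or DMSO for 1 hr at 37 C, 5% CO2. Fluorescence read at Ex/Em 405/460 nm, expressed as triamterene-equivalent signal.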

[9] = molecular target: Glucocorticoid receptor (Homo sapiens) (UniProt P04150); experiment: qHTS assay to identify small molecule agonists of the glucocorticoid receptor (GR) signaling pathway (AID 720691; active = well fitted activation curve with a large enough effect in the signal ratio in the repeat runs, not every such curve was filed as active; inconclusive = weak or mixed curves, or effect the other way; inactive = no such curve, though single readings can be large or run the other way; the % refers to the signal ratio; note: potency is the fitted concentration of half-maximal effect); details: GR-bla HeLa, beta-lactamase reporter ratio, 18 h
Glucocorticoid receptor (Homo sapiens), sequence (P04150 whole entry, looked up): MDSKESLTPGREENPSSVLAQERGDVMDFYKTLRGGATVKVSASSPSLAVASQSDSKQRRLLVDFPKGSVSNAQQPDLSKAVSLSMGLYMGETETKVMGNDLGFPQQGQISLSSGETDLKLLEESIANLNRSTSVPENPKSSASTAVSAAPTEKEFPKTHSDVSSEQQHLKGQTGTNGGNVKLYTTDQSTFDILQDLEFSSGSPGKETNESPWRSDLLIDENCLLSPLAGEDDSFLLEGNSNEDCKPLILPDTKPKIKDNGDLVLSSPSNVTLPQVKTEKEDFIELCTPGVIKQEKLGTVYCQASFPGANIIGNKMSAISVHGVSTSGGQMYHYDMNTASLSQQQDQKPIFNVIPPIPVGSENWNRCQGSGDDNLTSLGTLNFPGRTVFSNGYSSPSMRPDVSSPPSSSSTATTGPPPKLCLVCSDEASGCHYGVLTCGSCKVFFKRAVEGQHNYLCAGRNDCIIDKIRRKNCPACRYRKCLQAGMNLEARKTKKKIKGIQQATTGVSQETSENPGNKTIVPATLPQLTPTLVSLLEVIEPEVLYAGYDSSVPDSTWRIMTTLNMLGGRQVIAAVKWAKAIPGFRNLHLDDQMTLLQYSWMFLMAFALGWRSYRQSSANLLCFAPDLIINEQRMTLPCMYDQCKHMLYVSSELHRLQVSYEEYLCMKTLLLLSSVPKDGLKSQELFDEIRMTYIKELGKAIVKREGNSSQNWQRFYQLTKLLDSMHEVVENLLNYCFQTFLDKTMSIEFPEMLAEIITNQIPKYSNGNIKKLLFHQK
Method in brief: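 Agonist mode in a HeLa line carrying a GRE-controlled beta-lactamase reporter. Compounds act for 18 h at 37 C before a 2 h room-temperature FRET substrate step and fluorescence reading.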

[10] = molecular target: Glucocorticoid receptor (Homo sapiens) (UniProt P04150); experiment: qHTS assay to identify small molecule antagonists of the glucocorticoid receptor (GR) signaling pathway (AID 720692; active = well fitted inhibition curve with a large enough effect in the signal ratio in the repeat runs, not every such curve was filed as active; inconclusive = weak or mixed curves, or effect the other way; inactive = no such curve, though single readings can be large or run the other way; the % refers to the signal ratio; note: potency is the fitted concentration of half-maximal effect)
Method in brief: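 Cells plated, rested 4 h at 37 C/5% CO2; compounds in DMSO pin-transferred; dexamethasone added to 5 nM final; 18 h at 37 C; B/G FRET substrate added, 2 h room temperature; fluorescence measured.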

[11] = activation: at 62.4 µM (top of the series) unless noted

Structure (SMILES)	outcome [1]	Potency [2]	outcome [3]	outcome [4]	outcome [5]	Potency [6]	outcome [7]	outcome [8]	Potency [9, 11]	Potency [10]	activation [9, 11]	activation ([9]; at 62.4 µM (top of the series))
CCC(C)C=O (centres undefined)	inactive	inactive	inactive	inactive	inactive	inactive	inactive	inactive				
C[C@@H](O)[C@H]1C(=O)N2C(C(=O)O)=C(S[C@@H]3CN[C@H](C(=O)N(C)C)C3)[C@H](C)[C@H]12	inactive	inactive	inactive	inactive	inactive	inactive	inactive	inactive	inactive			
CC1=C(/C=C/C(C)=C/C=C/C(C)=C/CO)C(C)(C)CCC1	inactive	inactive	inactive	inactive	inactive	inactive	inactive	inactive				
Nc1c(S(=O)(=O)O)cc(Br)c2c1C(=O)c1ccccc1C2=O	inactive	inactive	inactive	inactive	inactive	inactive	inactive	inactive				
CCCCC(CC)C(=O)OCCOCCOCCOC(=O)C(CC)CCCC (centres undefined)	inactive	inactive	inactive	inactive	inactive	inactive	inactive	inactive	inactive	inactive		
CC(C)(C)C(=O)C1C(=O)c2ccccc2C1=O	inactive	inactive	inactive	inactive	inactive	inactive	inactive	inactive	inactive			
COC(=O)c1ccc(C(=O)OC)cc1	inactive	inactive	inactive	inactive	inactive	inactive	inactive	inactive				
CC1COc2ccccc2N1C(=O)C(Cl)Cl (centres undefined)	inactive	inactive	inactive	inactive	inactive	inactive	inactive	inactive	inactive			
O=C(c1cc(O)c(O)c(O)c1)c1ccc(O)c(O)c1O	inactive	inactive	inactive	inactive	inactive	inactive	inactive	inactive	inactive			
c1ccc2[nH]cnc2c1	inactive	inactive	inactive	inactive	inactive	inactive	inactive	inactive				
CC1=CC[C@H]2C[C@@H]1C2(C)C	inactive	inactive	inactive	inactive	inactive	inactive	inactive	inactive				
CC1(C)O[C@@H]2C[C@H]3[C@@H]4C[C@H](F)C5=CC(=O)CC[C@]5(C)[C@H]4[C@@H](O)C[C@]3(C)[C@]2(C(=O)CO)O1	inactive	inactive	inactive	inactive	inactive	inactive	inactive	inactive	18.2 nM [inconclusive] (active) and 3.9 nM (active)			
O=[N+]([O-])c1cccc(Cl)c1	inactive	inactive	inactive	inactive	inactive	inactive	inactive	inactive				
CC(C)NCC(O)COc1cccc2ccccc12 (centres undefined)	inactive	inactive	inactive	inactive	inactive	inactive	inactive	inactive				
CNC[C@H](O)[C@@H](O)[C@H](O)[C@H](O)CO	inactive	inactive	inactive	inactive	inactive	inactive	inactive	inactive				
S=c1nc[nH]c2nc[nH]c12	inactive	inactive	inactive	inactive	inactive	inactive	inactive	inactive				
CC1(C)CC(N=C=O)CC(C)(CN=C=O)C1 (centres undefined)	inactive	inactive	inactive	inactive	inactive	inactive	inactive	inactive				
NCCNCCNCCNCCN	inactive	inactive	inactive	inactive	inactive	inactive	inactive	inactive	inactive	inactive		
C=C1CC[C@H](O)CC1=C/C=C1\CCC[C@]2(C)[C@@H]([C@H](C)/C=C/[C@H](C)C(C)C)CC[C@@H]12	inactive	inactive	inactive	inactive	inactive	inactive	inactive	inactive	inactive			
CC(C)n1c(/C=C/[C@@H](O)C[C@@H](O)CC(=O)O)c(-c2ccc(F)cc2)c2ccccc21	inactive	inactive	inactive	inactive	inactive	inactive	inactive	inactive				
Oc1c(Cl)cc(Cl)c(Cl)c1Cl	inactive	inactive	inactive	inactive	inactive	inactive	inactive	inactive	inactive	49 µM (active)		
O=C(Oc1ccccc1)c1ccc(O)cc1	inactive	inactive	inactive	inactive	inactive	inactive	inactive	inactive	inactive			
NS(=O)(=O)c1cc2c(cc1Cl)NC=NS2(=O)=O	inactive	inactive	inactive	inactive	inactive	inactive	inactive	inactive				
CC1Cc2ccccc2N1NC(=O)c1ccc(Cl)c(S(N)(=O)=O)c1 (centres undefined)	inactive	inactive	inactive	inactive	inactive	inactive	inactive	inactive				
CC(=O)Nc1ccc(C(=O)O)cc1	inactive	inactive	inactive	inactive	inactive	inactive	inactive	inactive	inactive	inactive		
COC(=O)Nc1nc2ccc(Sc3ccccc3)cc2[nH]1	inactive	inactive	inactive	inactive	inactive	inactive	inactive	inactive			2.86% [inconclusive] [at 29.2 µM] (active)	2.36%
CCCCCCCCC	inactive	inactive	inactive	inactive	inactive	inactive	inactive	inactive	inactive	inactive		
Nc1cc(-c2ccncc2)c[nH]c1=O	inactive	inactive	inactive	inactive	inactive	inactive	inactive	inactive	inactive			

Source: PubChem BioAssay (Tox21)
